GCN5L2 inh – GCN5L2 (KAT2A) acetyltransferase inhibition. GCN5L2 HAT assay, ThioGlo1 CoA-SH fluorescence. AID 504327. 0.21% of 390,000 active. Q92830. Potency, µM (top dose mostly 58.9 µM), most hits filed as inhibitors
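qHTS, 1536-well. 20nM enzyme, pH 7.5 HEPES/EDTA/Tween-20 buffer; 15 min compound preinc., RT. Start: 75uM H3(1-25), 70uM AcCoA, 50uM ThioGlo1. Read Ex340/Em540 at t=0 (autofluorescence flag) and t=20 min.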
BLM inh – Bloom syndrome helicase (human) inhibition | Potency, µM (titrated, usually from 56.1 µM), actives largely listed as inhibitors | recombinant BLM DNA unwinding, fluorescence dequenching | 0.2% of 350,000 active | AID 2528 | P54132; further: nearly all actives have a fitted effect of over 35% in size
APEX1 inh – inhibitors of human APE1 endonuclease; P27695; recombinant APE1, TAMRA/BHQ-2 abasic DNA cleavage fluorescence; Potency, µM (top dose mostly 65.8 µM), hits mostly inhibitors; 0.35% of 350,000 active; AID 2517; further: nearly all actives have a fitted effect of over 55% in size
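Incision of a quenched TAMRA/BHQ-2 THF abasic-site duplex (50 nM) by 0.75 nM APE1, after 15 min compound preincubation, measured as fluorescence increase over three 60 s reads. Values normalized to buffer, DMSO and NSC13755 control wells.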
Lamin A splicing – modulators of lamin A splicing; HeLa LMNA splicing GFP/RFP minigene ratio, 48 h; AID 1487; 0.01% of 200,000 active; Potency, µM (highest dose often 46.1 µM), actives largely listed as inhibitors; active means well fitted inhibition curve with a large enough effect in the signal ratio, with a control signal flat, not every such curve was filed as active; inconclusive means small, poorly fitted or top-dose-only effect, or effect the other way, or a change in a side signal; the % refers to the signal ratio
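S3 HeLa cells stably expressing lamin A-EGFP splicing minigene plus DsRed2, 600 cells/well, 48 h compound exposure at 37C. Laser-scanning cytometry; analysed as GFP (500-530 nm)/RFP (575-640 nm) total intensity ratio; 0.5% DMSO vehicle.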
RECQ1 inh – blocks DNA unwinding by human RECQ1; P46063; RECQ1 DNA unwinding, red fluorescence kinetic read; Potency, µM (top dose mostly 57.3 µM), most hits filed as inhibitors; 0.54% of 240,000 active; AID 2549; further: nearly all actives have a fitted effect of over 30% in size
Target sequence (P46063 whole entry, looked up): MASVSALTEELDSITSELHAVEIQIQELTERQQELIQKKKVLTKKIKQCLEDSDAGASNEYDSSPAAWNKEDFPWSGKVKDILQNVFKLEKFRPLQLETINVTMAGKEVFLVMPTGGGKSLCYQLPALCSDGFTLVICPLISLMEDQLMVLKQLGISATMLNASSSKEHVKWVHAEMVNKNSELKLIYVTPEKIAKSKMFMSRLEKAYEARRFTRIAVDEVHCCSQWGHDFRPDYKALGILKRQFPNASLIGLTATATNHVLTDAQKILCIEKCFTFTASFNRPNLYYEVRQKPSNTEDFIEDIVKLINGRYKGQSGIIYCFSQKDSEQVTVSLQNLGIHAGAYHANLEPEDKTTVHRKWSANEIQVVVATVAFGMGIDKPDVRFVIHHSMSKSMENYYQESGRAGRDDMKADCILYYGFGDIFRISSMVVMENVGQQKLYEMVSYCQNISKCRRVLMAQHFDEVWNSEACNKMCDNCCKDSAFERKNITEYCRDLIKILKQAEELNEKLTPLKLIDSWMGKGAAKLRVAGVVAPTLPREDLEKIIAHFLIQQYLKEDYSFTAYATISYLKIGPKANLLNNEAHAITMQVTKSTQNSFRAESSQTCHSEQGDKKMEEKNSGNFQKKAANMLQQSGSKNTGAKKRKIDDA
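50 nM RECQ1T1 preincubated 15 min with compound in Tris pH 8.0 buffer with MgCl2, DTT, Tween-20 and 2.5 ug/ml poly(dI-dC); started with 200 nM TAMRA/BHQ-2 forked duplex and 2 mM ATP. Unwinding read as fluorescence (525/598 nm), two reads 2 h apart.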
TDP1 block – blocks human tyrosyl-DNA phosphodiesterase 1; Q9NUW8; recombinant TDP1, AlphaScreen DNA substrate cleavage; Potency, µM (highest dose often 130 µM), hits mostly inhibitors; 0.28% of 350,000 active; AID 485290; further: nearly all actives have a fitted effect of over 40% in size
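Recombinant human Tdp1 (E. coli-expressed, 1 nM final) preincubated with compounds 15 min at room temperature, then 5'-biotin/3'-phosphotyrosine-FITC DNA substrate (15 nM final) added for 5 min. AlphaScreen beads (10 ug/ml final) added 10 min; cleavage lowers signal.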
Hits are given with their value; - = inactive; ? = inconclusive; . = not tested or not shown; ! = a repeat was not active; [ ] = another dose, or the depositor's remark. Only some compounds are listed: those with a hit (about 0.9% of all), similar ones and a draw of the others. Unless noted, the call rests on the fitted dose curve; in most records, active means well fitted curve in the direction sought with a large enough effect; inconclusive means small, poorly fitted or top-dose-only effect, or another doubt; inactive means no such curve, though single readings can be large; an effect the other way counts as inactive or inconclusive.

SMILES | GCN5L2 inh | BLM inh | APEX1 inh | Lamin A splicing | RECQ1 inh | TDP1 block
O=C(O)c1ccc(-n2cccc2/C=C2/SC(=O)N(CC(=O)N3CCCC3)C2=O)cc1 | ? | - | 3.4µM | . | . | 50µM
CNc1nc(-c2ccccc2)[n+](-c2ccc(C)cc2)s1 | 7.9µM | - | - | ? | - | -
O=C(NCCc1nc2ccccc2n1CCOc1ccccc1)C1CCCCC1 | . | . | . | . | . | -
NC(=O)OC[C@H](O)COc1ccc(Cl)cc1 | 14µM | - | . | ? | - | -
CCc1ccc(S(=O)(=O)/N=C2\C=C(Nc3ccc(C(=O)O)cc3)C(=O)c3ccccc32)cc1 | - | 25µM | - | . | . | -[0.0935 µM]
COc1ccc(-c2ccc(/C=N/NC(=O)c3cccnc3)o2)c([N+](=O)[O-])c1 | - | - | ? | - | 4µM | .
Oc1c(Br)cc(Br)cc1/C=N/n1c(-c2ccccc2)n[nH]c1=S | - | - | - | . | . | .
Oc1cccc(O)c1O | - | - | 1.3µM | ? | 6.3µM | ?
Nc1nc(SCC(=O)Nc2ccc(OCc3ccccc3)cc2)n[nH]1 | - | - | - | . | - | 71µM
O=c1oc2cc(O)ccc2c2ccccc12 | - | - | - | - | - | -
CC1CCN(C(=O)c2ccc(S(=O)(=O)NCc3ccco3)cc2)CC1 | - | - | -[12.4 µM] | . | . | 89µM
COC(=O)Cc1c(C)c2cc3c(c(C)c2oc1=O)OCN(CCc1ccc(F)cc1)C3 | 28µM | - | . | . | . | -
COc1ccc(C2c3c(nc(CCc4ccccc4)[nH]c3=O)Oc3ccc4ccccc4c32)cc1OC (configuration not stated) | . | . | . | . | . | -
Cc1ccc(SCC(Cc2ccccc2)N2CCN(C)CCC2=O)cc1 (configuration not stated) | . | - | - | . | - | -
COc1cccc(Nc2ncc3nc(C)c(=O)n(CCC#N)c3n2)c1 | - | - | - | . | - | .
CCn1c(=O)c(C(=O)NCCCc2ccccc2)c(O)c2ccccc21 | - | - | - | . | . | 56µM
COc1cccc(/C=N/N2C(=O)CSC2=S)c1O | - | - | - | ? | - | -
COc1ccc(N(CC(C)C)S(=O)(=O)c2nnc(NC(=O)c3ccco3)s2)cc1 | 1µM! | - | - | - | . | -
Nc1c(S(=O)(=O)O)cc(NC(=O)c2ccccc2)c2c1C(=O)c1ccccc1C2=O | - | ? | 21µM | . | . | .
COc1cccc(C(=O)Nc2cc(NC(=O)c3cccs3)ccc2C)c1 | - | - | - | . | . | 6.3µM
COc1cc(/C=N/N=C2/NC(=O)C(CC(=O)O)S2)ccc1OCc1ccc(Cl)cc1 (configuration not stated) | - | - | - | - | - | -
Cc1ccc(-n2ncc3c(Nc4cccc(C(F)(F)F)c4)ncnc32)cc1C | - | - | . | ? | . | -
O=C1OC(c2cccs2)=N/C1=C/c1ccc(-c2cccc(C(=O)O)c2)o1 | - | - | 18µM | ? | ? | ?
CCCCCCCCCCCCCCC[C@@H](O)[C@H](CO)NC(=O)CCCCCCC | - | - | - | . | - | -
CCCCCCCCCCCCCCOc1ccc(C(=O)O)o1 | 7.1µM | - | 25µM | . | - | 40µM
CN(C)c1ncnc2ccc(-c3ccc4c(c3)OCO4)cc12 | - | - | ? | ? | - | .
COc1ccc(N2CSC3=C(C#N)C(c4cccs4)CC(=O)N3C2)cc1 (configuration not stated) | 13µM | ? | - | - | - | -
C=C(C)C(=O)Nc1ccc(OC(F)(F)C(F)F)c(NC(=O)C(=C)C)c1 | - | - | - | - | - | 13µM
Clc1ccc(Sc2cc(Cl)c(Cl)cc2Cl)cc1 | - | - | - | . | - | -
C[C@H](CCC(=O)NCC(=O)O)C1CC[C@H]2[C@H]3C(C[C@H](O)[C@]12C)[C@@]1(C)CC[C@@H](O)C[C@H]1C[C@H]3O (some centres not stated) | - | . | - | . | - | -
